This excerpt belongs to a sample that is enriched for hits.
Pf Dd2 growth: inhibitors of Plasmodium falciparum Dd2 growth. Potency, µM (top dose mostly 28.9 µM), without a hit: at the top dose activity, negative = inhibition, usual class: inhibitors. AID 1347417. P. falciparum Dd2 growth, SYBR Green, 72 h. 120,000 tested, 4.3% active; active = well fitted inhibition curve with a large enough effect;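 also: plate controls were DMSO vehicle for no effect and reference drug for full effect; nearly all actives have a fitted effect of over 65% in size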
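Readout: SYBR Green fluorescence, 485 nm excitation, 535 nm emission, after ~16 h lysis at 37C. Before that, Dd2-infected red cells (2.5% hematocrit) grew 72 h with compound, 29 uM top final concentration.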
* = called active by the depositor; [ ] = dose if it differs, or a comment. Potency is read from the fitted curve at half-maximal effect.

Results for CSc1cccc(NC(=O)N[C@H]2CCN3C(=O)[C@H](CC4CCCCC4)NC(=O)[C@@H]3C2)c1 ?
Pf Dd2 growth: inactive

How did Cc1nc2ccc(C(=O)N3CCSCC3)cc2nc1C do in these assays?
Pf Dd2 growth: -17.6%

How did Cc1ccc2c(C(=O)N3CCOCC3)cnn2c1 do in these assays?
Pf Dd2 growth: 3.8%[44.1 µM]

Results for CSc1cccc(N2C(=O)[C@@H]3C[C@@H](NC(=O)c4cccn4C)CCN3C2=O)c1 ?
Pf Dd2 growth: 10µM*

What do the screens show for `CCOCc1nc(C2CCCN(C(=O)Cc3ccccc3C)C2)no1` (stereo not given)?
Pf Dd2 growth: 2.0%

What do the screens show for `CCOc1ccc(-c2nc(C3CC(=O)N(c4ccc(F)c(Cl)c4)C3)no2)cc1` (stereo not given)?
Pf Dd2 growth: 20.4%

How did COc1cc(NC(=O)CSc2nc3ccccc3nc2Cc2ccc(Cl)cc2)cc(OC)c1 do in these assays?
Pf Dd2 growth: 8.3%

Results for COc1ccc(C(=O)N(C)Cc2ccc(-c3ccccc3)cc2)cc1 ?
Pf Dd2 growth: -0.8%[44.1 µM]

What do the screens show for `Cc1ccc(C)c(N2CCN(S(=O)(=O)c3ccc4c(c3)CCCN4C(=O)C3CCC3)CC2)c1`?
Pf Dd2 growth: 5.9%

What do the screens show for `CC(C)N1C[C@H](O)C[C@H]1c1nnc2n1CCN(C(=O)c1ccccc1)CC2`?
Pf Dd2 growth: 3.0%

Results for COc1cccc(CN2CCc3nc(C(=O)Nc4nc(C)cs4)oc3CC2)c1 ?
Pf Dd2 growth: -25.3%[44.1 µM]

What do the screens show for `CCc1c(C)c2ccc(O)c(CN3CCN(c4ccccc4)CC3)c2oc1=O`?
Pf Dd2 growth: 1.26µM*

Results for O=C(C1CCCN(c2cnn(Cc3ccccc3)c(=O)c2)C1)N1CCCC1 (stereo not given) ?
Pf Dd2 growth: inactive

What do the screens show for `Cc1noc(C)c1C(=O)N[C@@H]1CN(c2ncccn2)C[C@H]1CN(C)C`?
Pf Dd2 growth: 16.2%

What do the screens show for `O=C([C@@H]1C[C@H](Oc2cccnc2)CN1C(=O)c1nccc2ccccc12)N1CCOCC1`?
Pf Dd2 growth: 8.8%

What do the screens show for `O=C(N[C@@H]1CN(Cc2cc(F)c(F)c(F)c2)C[C@H]1CO)C1CC1`?
Pf Dd2 growth: -11.8%

Results for COc1ccc(-c2nc3ccc(Cl)cn3c2Nc2ccc(C)cc2)cc1 ?
Pf Dd2 growth: -13.6%

How did COc1ccc(-c2nc3cc(C)ccc3cc2CN2CCN(C)C(=O)C2)cc1OC do in these assays?
Pf Dd2 growth: 7.94µM*

Results for COc1ccc(-c2nn3c(=O)cc(CN4CCN(S(=O)(=O)c5ccc(C)cc5)CC4)nc3s2)cc1 ?
Pf Dd2 growth: 11.2µM*

Results for COc1ccc(C(=O)Nc2nc3ccccc3n2CCOc2ccc(Cl)cc2)cc1 ?
Pf Dd2 growth: 11.2µM*

Results for COc1ccc(C(=O)N2CCCC(Cc3noc(-c4cnccn4)n3)C2)cc1 (stereo not given) ?
Pf Dd2 growth: 16.0%

What do the screens show for `Cc1ccc2oc(=O)c3cnn(CC(=O)N4CCN(c5ccccc5)CC4)c3c2c1`?
Pf Dd2 growth: 21.5%[5.79 µM]

What do the screens show for `CCOC(=O)C1=C(CNCc2ccccc2)NC(=O)NC1c1ccc(C)cc1` (stereo not given)?
Pf Dd2 growth: 10µM*

How did CCc1ccc2oc(C(=O)Nc3nc(-c4ccccc4)ns3)c(C)c2c1 do in these assays?
Pf Dd2 growth: 31.3%

Results for Cc1cccc(-c2noc([C@@H]3Cc4nc[nH]c4CN3C(=O)Nc3cccc(C#N)c3)n2)c1 ?
Pf Dd2 growth: -26.7%[44.1 µM]

Results for CC(=O)N(C1CCOCC1)C1CCN(C(=O)Nc2ccccc2)CC1 ?
Pf Dd2 growth: -48.6%

Results for CC1=C[C@@H](CNC(=O)C(C)(C)C)[C@H](C(C)C)C[C@H]1Cc1nnc(-c2ccncc2)o1 ?
Pf Dd2 growth: -9.9%[44.1 µM]

What do the screens show for `Cc1ccc(CNC(=O)N2CCCC(Cc3nncn3-c3ccccc3)C2)cc1` (stereo not given)?
Pf Dd2 growth: 2.3%

How did COC(=O)N1CCn2cc(C(=O)NCc3ccc(Cl)nc3)nc2C1 do in these assays?
Pf Dd2 growth: 11.3%

Results for Cc1ccccc1-c1nccc2c(=O)cc(-c3ccncc3)oc12 ?
Pf Dd2 growth: -18.5%[44.1 µM]

How did NS(=O)(=O)c1ccc(CCNCC2(O)CCNC2)cc1 (stereo not given) do in these assays?
Pf Dd2 growth: 6.4%

Results for Cc1ccc(-c2cccc(C(=O)N3CCCC(O)(CN4CCCC4)C3)c2)o1 (stereo not given) ?
Pf Dd2 growth: 11.2µM*

How did C[S+](=O)([O-])N1CC2(CCCCN2Cc2ccc(Cl)cc2)Cc2ccccc21 (stereo not given) do in these assays?
Pf Dd2 growth: -26.9%

How did CCN1c2cc(C(=O)Nc3cccc(C)c3)ccc2C(=O)N2CCCCC21 (stereo not given) do in these assays?
Pf Dd2 growth: inactive

What do the screens show for `O=C1CO[C@H]2CN(Cc3ccc4c(c3)OCO4)C[C@H]2N1Cc1ccc(F)cc1`?
Pf Dd2 growth: 10µM*

Results for Cc1ccc(NC(=O)N2CC(c3nnc(-c4ccncc4)o3)C3(CCOCC3)C2)c(C)c1 (stereo not given) ?
Pf Dd2 growth: 7.1%

How did CCOC(=O)C1=C(CN(C)Cc2ccccc2)NC(=O)NC1c1ccc(OC)cc1 (stereo not given) do in these assays?
Pf Dd2 growth: inactive

Results for CCN1CCN(c2cc3c(cc2F)c(=O)c(S(=O)(=O)c2ccccc2)cn3C)CC1 ?
Pf Dd2 growth: -5.2%

What do the screens show for `Cc1noc(C)c1[S+](=O)([O-])N1CCC2(Cc3ccccc3NC2=O)C1` (stereo not given)?
Pf Dd2 growth: 3.6%

What do the screens show for `Cc1ccccc1NC(=O)Nc1ccnn1C1CCN(C(=O)[C@@H](N)CO)CC1`?
Pf Dd2 growth: -0.1%

Results for COc1ccccc1C(=O)N1CCCc2nc(C)nc(-c3ccc(O)cc3)c2C1 ?
Pf Dd2 growth: -18.1%

How did O=C(c1ccc(Cl)cc1)c1cn(Cc2ccccc2)c2cc3c(cc2c1=O)OCCO3 do in these assays?
Pf Dd2 growth: 11.2µM*

Results for O=C(Cc1c[nH]c2ccccc12)NC1CCCc2c1[nH]c1ccc(F)cc21 (stereo not given) ?
Pf Dd2 growth: 12.6µM*

Results for CN1C[C@@H](NC(=O)c2ccc(F)cc2)C[C@H]1c1nc(-c2ccc(Cl)cc2)no1 ?
Pf Dd2 growth: inactive

What do the screens show for `Cc1cccnc1CN1CCN2C(=O)N(Cc3ccc(F)cc3)C[C@H]2C1`?
Pf Dd2 growth: inactive

What do the screens show for `CC1=NS(=O)(=O)N(Cc2ccc(F)cc2F)C=C1C(=O)O`?
Pf Dd2 growth: 13.9%

How did O=C(C1CCCCC1)N1CCC(Cc2ccccc2)(C(=O)O)CC1 do in these assays?
Pf Dd2 growth: 7.0%

Results for CN(C)C[C@H]1C[C@@H](CO)CN(C(=O)c2cc(-c3ccccc3F)n[nH]2)C1 ?
Pf Dd2 growth: 12.3%

How did O=C(O)Cn1nc(C2CCOCC2)nc1CC1NC(=O)NC1=O (stereo not given) do in these assays?
Pf Dd2 growth: -0.5%

Results for O=C1N(C2CCCCC2)C[C@H]2CN(Cc3ncc[nH]3)CCN12 ?
Pf Dd2 growth: 15.1%[44.1 µM]

Screens deposited in PubChem by National Center for Advancing Translational Sciences (NCATS).
